{
  "source": "PubChem BioAssay AID1159580",
  "about": "(chemical genetic matrix, 2015)",
  "test": "chemical genetic growth profiling, strain panel (AID 1159580);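 note: tested at 20 µM; growth read once vehicle control cultures reached saturation at 30 °C; 1 = growth at the plate median or of vehicle wells; lower values mean less growth of the strain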",
  "conditions": "S. cerevisiae deletion strains, growth OD",
  "note": "“And” between values parts separate entries of the source, which are not always exact repeats. Equal values may be shown once. The campaign covered roughly 5,500 compounds. About 2,000 (36%) were called active. Another 18% or so got no clear call; they are omitted. This is one part of the list. Unmarked numbers belong to inactive results. Cut-off read from the data, not from the text of the source: active = normalized growth mostly below about 0.91 (no sharp cut-off); inconclusive = no clear call, values can overlap the other calls; inactive = mostly above about 0.92.",
  "data": [
    {"smiles": "CN(Cc1cc(Br)cc(Br)c1N)C1CCCCC1", "values": [
      {"measurement": "normalized growth", "setting": "locus YAL021C, strain ccr4, stronger effect = lower value", "value": 0.979},
      {"measurement": "normalized growth", "setting": "locus YAL026C, strain drs2, stronger effect = lower value", "value": 1.03},
      {"measurement": "normalized growth", "setting": "locus YAL030W, strain snc1, stronger effect = lower value", "value": 1.06},
      {"measurement": "normalized growth", "setting": "locus YBL061C, strain skt5, stronger effect = lower value", "value": 1.03},
      {"measurement": "normalized growth", "setting": "locus YBR009C, strain hhf1, stronger effect = lower value", "value": 1},
      {"measurement": "normalized growth", "setting": "locus YBR021W, strain FUR4, stronger effect = lower value", "value": 0.948},
      {"measurement": "normalized growth", "setting": "locus YBR023C, strain chs3, stronger effect = lower value", "value": 1.03},
      {"measurement": "normalized growth", "setting": "locus YBR171W, strain sec66, stronger effect = lower value", "value": 1.06},
      {"measurement": "normalized growth", "setting": "locus YBR229C, strain ROT2, stronger effect = lower value", "value": 1.01},
      {"measurement": "normalized growth", "setting": "locus YBR231C, strain swc5, stronger effect = lower value", "value": 1.02},
      {"measurement": "normalized growth", "setting": "locus YBR279W, strain paf1, stronger effect = lower value", "value": 1.02},
      {"measurement": "normalized growth", "setting": "locus YCL011C, strain gbp2, stronger effect = lower value", "value": 1.02},
      {"measurement": "normalized growth", "setting": "locus YCL016C, strain dcc1, stronger effect = lower value", "value": 1.01},
      {"measurement": "normalized growth", "setting": "locus YCL029C, strain bik1, stronger effect = lower value", "value": 1.02},
      {"measurement": "normalized growth", "setting": "locus YCL061C, strain MRC1, stronger effect = lower value", "value": 1.01},
      {"measurement": "normalized growth", "setting": "locus YCL069W, strain vba3, stronger effect = lower value", "value": 1.03},
      {"measurement": "normalized growth", "setting": "locus YCR088W, strain abp1, stronger effect = lower value", "value": 1.05},
      {"measurement": "normalized growth", "setting": "locus YDL005C, strain med2, stronger effect = lower value", "value": 1.07},
      {"measurement": "normalized growth", "setting": "locus YDL035C, strain GPR1, stronger effect = lower value", "value": 0.943},
      {"measurement": "normalized growth", "setting": "locus YDL040C, strain nat1, stronger effect = lower value", "value": 1.03},
      {"measurement": "normalized growth", "setting": "locus YDL074C, strain BRE1, stronger effect = lower value", "value": 0.954},
      {"measurement": "normalized growth", "setting": "locus YDL101C, strain DUN1, stronger effect = lower value", "value": 0.999},
      {"measurement": "normalized growth", "setting": "locus YDL134C, strain PPH21, stronger effect = lower value", "value": 1},
      {"measurement": "normalized growth", "setting": "locus YDL185W, strain tfp1, stronger effect = lower value", "value": 1.02},
      {"measurement": "normalized growth", "setting": "locus YDL192W, strain arf1, stronger effect = lower value", "value": 1.02},
      {"measurement": "normalized growth", "setting": "locus YDR001C, strain nth1, stronger effect = lower value", "value": 1.03},
      {"measurement": "normalized growth", "setting": "locus YDR069C, strain doa4, stronger effect = lower value", "value": 0.983},
      {"measurement": "normalized growth", "setting": "locus YDR101C, strain arx1, stronger effect = lower value", "value": 0.999},
      {"measurement": "normalized growth", "setting": "locus YDR137W, strain rgp1, stronger effect = lower value", "value": 1.03},
      {"measurement": "normalized growth", "setting": "locus YDR159W, strain sac3, stronger effect = lower value", "value": 1.09},
      {"measurement": "normalized growth", "setting": "locus YDR162C, strain NBP2, stronger effect = lower value", "value": 1.02},
      {"measurement": "normalized growth", "setting": "locus YDR195W, strain ref2", "value": 1.13},
      {"measurement": "normalized growth", "setting": "locus YDR297W, strain sur2, stronger effect = lower value", "value": 1.03},
      {"measurement": "normalized growth", "setting": "locus YDR318W, strain mcm21, stronger effect = lower value", "value": 0.982},
      {"measurement": "normalized growth", "setting": "locus YDR334W, strain swr1, stronger effect = lower value", "value": 1.03},
      {"measurement": "normalized growth", "setting": "locus YDR335W, strain msn5, stronger effect = lower value", "value": 1.02},
      {"measurement": "normalized growth", "setting": "locus YDR388W, stronger effect = lower value", "value": 1.01},
      {"measurement": "normalized growth", "setting": "locus YDR392W, strain spt3, stronger effect = lower value", "value": 0.975},
      {"measurement": "normalized growth", "setting": "locus YDR502C, strain sam2, stronger effect = lower value", "value": 0.996},
      {"measurement": "normalized growth", "setting": "locus YEL003W, strain gim4, stronger effect = lower value", "value": 1.01},
      {"measurement": "normalized growth", "setting": "locus YEL037C, strain rad23, stronger effect = lower value", "value": 1.03},
      {"measurement": "normalized growth", "setting": "locus YEL061C, strain CIN8 (second series), stronger effect = lower value", "value": 0.991},
      {"measurement": "normalized growth", "setting": "locus YEL061C, strain CIN8, stronger effect = lower value", "value": 0.975},
      {"measurement": "normalized growth", "setting": "locus YER015W, strain faa2, stronger effect = lower value", "value": 1.03},
      {"measurement": "normalized growth", "setting": "locus YER016W, strain bim1, stronger effect = lower value", "value": 0.988},
      {"measurement": "normalized growth", "setting": "locus YER110C, stronger effect = lower value", "value": 1.03},
      {"measurement": "normalized growth", "setting": "locus YER111C, strain swi4, stronger effect = lower value", "value": 1.04},
      {"measurement": "normalized growth", "setting": "locus YER155C, strain BEM2 (second series), stronger effect = lower value", "value": 1.03},
      {"measurement": "normalized growth", "setting": "locus YER155C, strain BEM2, stronger effect = lower value", "value": 1.01},
      {"measurement": "normalized growth", "setting": "locus YER167W, strain BCK2, stronger effect = lower value", "value": 1.02},
      {"measurement": "normalized growth", "setting": "locus YFR010W, strain ubp6, stronger effect = lower value", "value": 0.994},
      {"measurement": "normalized growth", "setting": "locus YGL078C, strain dbp3, stronger effect = lower value", "value": 1.02},
      {"measurement": "normalized growth", "setting": "locus YGL086W, strain mad1, stronger effect = lower value", "value": 0.967},
      {"measurement": "normalized growth", "setting": "locus YGL167C, strain pmr1, stronger effect = lower value", "value": 1.03},
      {"measurement": "normalized growth", "setting": "locus YGL173C, strain kem1, stronger effect = lower value", "value": 0.995},
      {"measurement": "normalized growth", "setting": "locus YGL227W, strain vid30, stronger effect = lower value", "value": 1.04},
      {"measurement": "normalized growth", "setting": "locus YGL240W, strain doc1, stronger effect = lower value", "value": 0.965},
      {"measurement": "normalized growth", "setting": "locus YGL248W, strain PDE1, stronger effect = lower value", "value": 0.984},
      {"measurement": "normalized growth", "setting": "locus YGL253W, strain hxk2, stronger effect = lower value", "value": 1.03},
      {"measurement": "normalized growth", "setting": "locus YGR135W, strain pre9, stronger effect = lower value", "value": 1.02},
      {"measurement": "normalized growth", "setting": "locus YGR252W, strain gcn5, stronger effect = lower value", "value": 0.84},
      {"measurement": "normalized growth", "setting": "locus YHR013C, strain ard1, stronger effect = lower value", "value": 1.06},
      {"measurement": "normalized growth", "setting": "locus YHR027C, strain rpn1, stronger effect = lower value", "value": 1.01},
      {"measurement": "normalized growth", "setting": "locus YHR030C, strain SLT2, stronger effect = lower value", "value": "1.02 and 0.894"},
      {"measurement": "normalized growth", "setting": "locus YHR079C, strain IRE1 (second series), stronger effect = lower value", "value": 1.02},
      {"measurement": "normalized growth", "setting": "locus YHR079C, strain IRE1, stronger effect = lower value", "value": 0.936},
      {"measurement": "normalized growth", "setting": "locus YHR094C, strain hxt1, stronger effect = lower value", "value": 1.03},
      {"measurement": "normalized growth", "setting": "locus YHR129C, strain ARP1, stronger effect = lower value", "value": 1.01},
      {"measurement": "normalized growth", "setting": "locus YHR142W, strain chs7, stronger effect = lower value", "value": 1.06},
      {"measurement": "normalized growth", "setting": "locus YHR200W, strain rpn10, stronger effect = lower value", "value": 1.01},
      {"measurement": "normalized growth", "setting": "locus YIL066C, strain RNR3, stronger effect = lower value", "value": 0.991},
      {"measurement": "normalized growth", "setting": "locus YIL073C, strain SPO22, stronger effect = lower value", "value": 1.06},
      {"measurement": "normalized growth", "setting": "locus YIL125W, strain kgd1, stronger effect = lower value", "value": 1.01},
      {"measurement": "normalized growth", "setting": "locus YIR030C, strain dcg1, stronger effect = lower value", "value": 1.02},
      {"measurement": "normalized growth", "setting": "locus YJL092W, strain hpr5, stronger effect = lower value", "value": 1.03},
      {"measurement": "normalized growth", "setting": "locus YJL095W, strain BCK1 (second series), stronger effect = lower value", "value": 1.02},
      {"measurement": "normalized growth", "setting": "locus YJL095W, strain BCK1, stronger effect = lower value", "value": "0.97 and 0.902"},
      {"measurement": "normalized growth", "setting": "locus YJL115W, strain asf1, stronger effect = lower value", "value": 1.06},
      {"measurement": "normalized growth", "setting": "locus YJL129C, strain trk1, stronger effect = lower value", "value": 1.03},
      {"measurement": "normalized growth", "setting": "locus YJL134W, strain LCB3, stronger effect = lower value", "value": 1.02},
      {"measurement": "normalized growth", "setting": "locus YJL154C, strain vps35, stronger effect = lower value", "value": 1.03},
      {"measurement": "normalized growth", "setting": "locus YJL164C, strain tpk1, stronger effect = lower value", "value": 1.02},
      {"measurement": "normalized growth", "setting": "locus YJL166W, strain qcr8, stronger effect = lower value", "value": 1},
      {"measurement": "normalized growth", "setting": "locus YJL168C, strain set2, stronger effect = lower value", "value": 1.02},
      {"measurement": "normalized growth", "setting": "locus YJL187C, strain SWE1 (second series), stronger effect = lower value", "value": 0.974},
      {"measurement": "normalized growth", "setting": "locus YJR043C, strain POL32, stronger effect = lower value", "value": 0.987},
      {"measurement": "normalized growth", "setting": "locus YJR066W, strain TOR1, stronger effect = lower value", "value": "0.81 (active)"}
    ]}
  ]
}
